Results as given in PubChem BioAssay (Tox21).
Records with an inconclusive call do not appear. A call without a number means that no potency is given here. A number with no mark means an inactive call. Active and inactive are the calls of the source. Calls come from the whole dose curve; as a rule, active = well fitted cell-killing curve with a large enough effect in the repeat runs; inconclusive = weak or mixed curves, or effect the other way; inactive = flat fitted curve, though single readings scatter.

Experiment: cAMP Responsive Elements (CRE) small molecule agonists, cell-based qHTS assay: qHTS cell viability counter screen (AID 2060914); note: nearly all actives have a fitted effect of over 50% in size
Settings: CRE-bla HEK293T viability, CellTiter-Glo luminescence, 5 h; series mostly up to 92.4 µM
In short: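 Cytotoxicity was measured as ATP luminescence (CellTiter-Glo, 30 min at room temperature) in the same wells as the CRE-bla FRET read-out. HEK293T CRE-bla cells had 3 h compound exposure at 37C/5% CO2.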

Row | Structure (SMILES) | Potency | activity change, negative = cytotoxicity
1 | CC[C@H]1OC(=O)[C@H](C)[C@@H](O[C@H]2C[C@@](C)(OC)[C@@H](O)[C@H](C)O2)[C@H](C)[C@@H](O[C@@H]2O[C@H](C)C[C@H](N(C)C)[C@H]2O)[C@](C)(O)C[C@@H](C)C(=O)[C@H](C)[C@@H](O)[C@]1(C)O | inactive | 
2 | [Cl][Eu]([Cl])[Cl] | inactive | 
3 | CC(C)=CC1CC(C)CCO1 (centres undefined) | inactive | 
4 | CO/N=C(/C(=O)N[C@@H]1C(=O)N2C(C(=O)OCOC(=O)C(C)(C)C)=C(C)CS[C@H]12)c1csc(N)n1 | inactive | 
5 | CCCCCCCCCCCCCCCCCC(=O)OCCCCCCCCCCCCCC(C)C | inactive | 
6 | CC(=O)CC(c1ccccc1)c1c(O)c2ccccc2oc1=O (centres undefined) | inactive | 
7 | CC1(C)O[C@@H]2C[C@H]3[C@@H]4CCC5=CC(=O)C=C[C@]5(C)[C@@]4(F)[C@@H](O)C[C@]3(C)[C@]2(C(=O)CO)O1 | inactive | 
8 | O=C1C(N(CO)C(=O)NCO)N(CO)C(=O)N1CO (centres undefined) | inactive | 
9 | C1COC(NC(C2CC2)C2CC2)=N1 | inactive | 
10 | CC(C)C(=O)c1c(C(C)C)nn2ccccc12 | inactive | 
11 | CC(C)CNCC(C)C | inactive | 
12 | O=C1OCCO1 | inactive | 
13 | CC1(C)NC(=O)NC1=O | inactive | 
14 | CC(=O)N[C@H]1[C@H]([C@H](O)[C@H](O)CO)OC(C(=O)O)=C[C@@H]1N=C(N)N | inactive | 
15 | CN1CCCC(CC2c3ccccc3Sc3ccccc32)C1 (centres undefined) | inactive | 
16 | Cc1cc(C)cc(O)c1 | inactive | 
17 | CCCCC/C=C\C/C=C\CCCCCCCC(=O)NC(C)c1ccccc1 (centres undefined) | inactive | 
18 | Nc1ccc2cc3ccc(N)cc3nc2c1 | inactive | 
19 | NC1CCCCC1N (centres undefined) | inactive | 
20 | Cc1ccc(Cl)cc1 | inactive | 

Row | Structure (SMILES) | Potency | activity change, negative = cytotoxicity
21 | C=CC(C)(C)CC(=O)OC | inactive | 
22 | CCOc1ncc(F)c(=O)[nH]1 | inactive | 
23 | CC(C)c1ccc2c(C(C)C)cc(C(C)C)c(S(=O)(=O)O)c2c1 | inactive | 
24 | COc1ccc(C(=O)c2ccccc2)c(O)c1 | inactive | 
25 | CC(=O)Nc1ccc(OCCOCCOc2ccc(NC(C)=O)cc2)cc1 | inactive | 
26 | CC(=O)O[C@H]1C[C@@H]2CC[C@@]1(C)C2(C)C | inactive | 
27 | O=C(O)/C=C/c1cnc[nH]1 | inactive | 
28 | CC(O)CO (centres undefined) | inactive | 
29 | COc1ccc(OC(F)(F)F)cc1CN[C@H]1CCCN[C@H]1c1ccccc1 | inactive | 
30 | CCCCC/C=C\C/C=C\CCCCCCCC(=O)OC | inactive | 
31 | OCCCc1ccccc1 | inactive | 
32 | Nc1c(NC/C=C\COc2cc(CN3CCCCC3)ccn2)c(=O)c1=O |  | 0.246% [at 18.9 µM]
33 | CC(C(=O)O)c1ccc(C(=O)c2ccccc2)s1 (centres undefined) | inactive | 
34 | CC(=O)SCc1ccco1 | inactive | 
35 | CC(C)CCCCOC(=O)c1ccccc1C(=O)OCCCCC(C)C | inactive | 
36 | CN(C)CCN(Cc1cccs1)c1ccccn1 | inactive | 
37 | N#CCCNCCC#N | inactive | 
38 | Nc1ccc(Nc2ccccc2)cc1 | inactive | 
39 | CC(C)(C)c1cc(Cc2cc(C(C)(C)C)c(O)c(C(C)(C)C)c2)cc(C(C)(C)C)c1O | inactive | 
